Reference: ChEMBL document CHEMBL2218924, “A broad activity screen in support of a chemogenomic map for kinase signalling research and drug discovery” (Biochem J, 2013)

Legend:
[1] = biological target: Ephrin type-A receptor 5 (Homo sapiens) (UniProt P54756); settings: at 1 µM
[2] = biological target: Ephrin type-A receptor 5 (Homo sapiens) (UniProt P54756); settings: at 10 µM
[3] = biological target: Ephrin type-A receptor 7 (Homo sapiens) (UniProt Q15375); settings: at 10 µM
[4] = biological target: T1, Ephrin type-B receptor 3 (Homo sapiens) (UniProt P54753); settings: at 1 µM
T1 sequence (whole entry): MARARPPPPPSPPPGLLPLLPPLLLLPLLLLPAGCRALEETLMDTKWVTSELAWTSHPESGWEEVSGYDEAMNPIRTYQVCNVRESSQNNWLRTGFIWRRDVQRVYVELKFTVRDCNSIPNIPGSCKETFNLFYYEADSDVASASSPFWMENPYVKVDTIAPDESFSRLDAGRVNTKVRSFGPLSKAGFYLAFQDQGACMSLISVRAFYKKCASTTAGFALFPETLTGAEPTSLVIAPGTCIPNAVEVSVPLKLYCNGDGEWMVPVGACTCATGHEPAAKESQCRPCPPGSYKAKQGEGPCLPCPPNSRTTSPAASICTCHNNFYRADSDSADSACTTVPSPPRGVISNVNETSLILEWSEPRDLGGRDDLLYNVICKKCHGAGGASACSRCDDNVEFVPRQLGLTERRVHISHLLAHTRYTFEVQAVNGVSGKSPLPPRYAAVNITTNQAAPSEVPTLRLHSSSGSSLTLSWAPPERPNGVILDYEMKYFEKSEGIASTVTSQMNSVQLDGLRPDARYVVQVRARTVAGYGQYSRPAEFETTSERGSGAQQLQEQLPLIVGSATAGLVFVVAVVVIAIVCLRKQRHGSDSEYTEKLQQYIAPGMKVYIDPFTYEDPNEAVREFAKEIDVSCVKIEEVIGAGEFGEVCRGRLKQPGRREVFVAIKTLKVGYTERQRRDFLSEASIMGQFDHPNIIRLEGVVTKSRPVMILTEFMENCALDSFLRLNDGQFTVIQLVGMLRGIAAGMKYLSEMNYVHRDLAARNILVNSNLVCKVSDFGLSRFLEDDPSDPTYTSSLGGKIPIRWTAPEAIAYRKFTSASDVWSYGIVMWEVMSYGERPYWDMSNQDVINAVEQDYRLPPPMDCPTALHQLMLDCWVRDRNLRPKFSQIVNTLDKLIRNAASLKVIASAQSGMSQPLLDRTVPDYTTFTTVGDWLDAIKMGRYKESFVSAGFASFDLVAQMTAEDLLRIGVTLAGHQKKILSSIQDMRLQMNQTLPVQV

[5] = biological target: T1, Ephrin type-B receptor 3 (Homo sapiens); settings: at 10 µM
[6] = biological target: T2, Ephrin type-B receptor 4 (Homo sapiens) (UniProt P54760); settings: at 1 µM
T2 sequence (whole entry): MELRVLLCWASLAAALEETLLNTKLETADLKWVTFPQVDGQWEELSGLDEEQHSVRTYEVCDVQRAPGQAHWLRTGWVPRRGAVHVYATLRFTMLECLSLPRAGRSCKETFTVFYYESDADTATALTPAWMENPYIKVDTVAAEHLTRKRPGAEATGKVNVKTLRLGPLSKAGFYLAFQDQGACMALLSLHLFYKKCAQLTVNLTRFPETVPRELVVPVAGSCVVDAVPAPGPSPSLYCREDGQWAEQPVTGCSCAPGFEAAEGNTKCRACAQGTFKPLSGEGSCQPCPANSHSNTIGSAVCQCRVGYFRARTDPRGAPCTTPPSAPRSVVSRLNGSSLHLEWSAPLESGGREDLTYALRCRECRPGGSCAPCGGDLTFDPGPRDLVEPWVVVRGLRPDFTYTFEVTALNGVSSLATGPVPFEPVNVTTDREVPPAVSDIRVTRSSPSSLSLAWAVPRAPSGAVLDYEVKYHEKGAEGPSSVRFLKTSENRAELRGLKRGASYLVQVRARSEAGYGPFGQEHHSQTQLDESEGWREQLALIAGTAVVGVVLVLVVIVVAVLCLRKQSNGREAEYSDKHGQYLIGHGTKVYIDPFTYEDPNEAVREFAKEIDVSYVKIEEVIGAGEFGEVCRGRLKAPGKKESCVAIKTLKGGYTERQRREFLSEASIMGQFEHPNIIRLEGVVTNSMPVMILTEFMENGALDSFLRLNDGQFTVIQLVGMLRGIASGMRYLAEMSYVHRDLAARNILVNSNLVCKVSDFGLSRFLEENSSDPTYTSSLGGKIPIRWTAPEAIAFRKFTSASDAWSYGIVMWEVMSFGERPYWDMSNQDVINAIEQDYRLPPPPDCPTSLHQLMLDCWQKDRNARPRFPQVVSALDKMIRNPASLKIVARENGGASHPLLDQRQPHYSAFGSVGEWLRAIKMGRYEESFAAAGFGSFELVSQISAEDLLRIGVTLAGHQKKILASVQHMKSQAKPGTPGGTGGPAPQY

[7] = biological target: T2, Ephrin type-B receptor 4 (Homo sapiens); settings: at 10 µM
[8] = biological target: Receptor tyrosine-protein kinase erbB-4 (Homo sapiens) (UniProt Q15303); settings: at 10 µM
[9] = biological target: Focal adhesion kinase 1 (Homo sapiens) (UniProt Q05397); settings: at 1 µM
[10] = biological target: T3, Ephrin type-B receptor 1 (Homo sapiens) (UniProt P54762); settings: at 1 µM
T3 sequence (whole entry): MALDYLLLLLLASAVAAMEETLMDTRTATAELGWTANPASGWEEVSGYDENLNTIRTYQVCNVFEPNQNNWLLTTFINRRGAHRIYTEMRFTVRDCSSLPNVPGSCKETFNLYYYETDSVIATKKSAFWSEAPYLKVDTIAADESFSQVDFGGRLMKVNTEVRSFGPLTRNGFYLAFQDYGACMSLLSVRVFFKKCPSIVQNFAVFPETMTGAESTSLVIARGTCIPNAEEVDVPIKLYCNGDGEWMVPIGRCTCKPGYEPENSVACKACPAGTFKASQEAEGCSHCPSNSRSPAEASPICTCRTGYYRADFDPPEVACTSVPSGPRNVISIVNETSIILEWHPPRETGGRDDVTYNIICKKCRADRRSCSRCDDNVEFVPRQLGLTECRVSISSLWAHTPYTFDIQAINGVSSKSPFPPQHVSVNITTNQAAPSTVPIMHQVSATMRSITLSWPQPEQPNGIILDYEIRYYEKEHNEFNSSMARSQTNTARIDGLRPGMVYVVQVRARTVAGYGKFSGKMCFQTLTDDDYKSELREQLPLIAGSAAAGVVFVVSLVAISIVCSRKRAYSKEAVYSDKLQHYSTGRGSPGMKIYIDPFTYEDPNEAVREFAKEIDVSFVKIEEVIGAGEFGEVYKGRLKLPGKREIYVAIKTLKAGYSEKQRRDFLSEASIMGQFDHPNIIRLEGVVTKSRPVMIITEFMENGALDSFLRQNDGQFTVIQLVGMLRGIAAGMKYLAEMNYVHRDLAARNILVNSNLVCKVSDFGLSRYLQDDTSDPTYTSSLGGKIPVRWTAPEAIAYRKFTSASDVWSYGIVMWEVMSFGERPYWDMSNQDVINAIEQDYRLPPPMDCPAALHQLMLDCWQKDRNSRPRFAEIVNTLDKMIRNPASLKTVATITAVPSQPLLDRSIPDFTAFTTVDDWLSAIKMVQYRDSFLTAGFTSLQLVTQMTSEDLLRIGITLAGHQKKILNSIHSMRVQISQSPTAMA

[11] = biological target: T4, Ephrin type-A receptor 3 (Homo sapiens) (UniProt P29320); settings: at 10 µM
T4 sequence (whole entry): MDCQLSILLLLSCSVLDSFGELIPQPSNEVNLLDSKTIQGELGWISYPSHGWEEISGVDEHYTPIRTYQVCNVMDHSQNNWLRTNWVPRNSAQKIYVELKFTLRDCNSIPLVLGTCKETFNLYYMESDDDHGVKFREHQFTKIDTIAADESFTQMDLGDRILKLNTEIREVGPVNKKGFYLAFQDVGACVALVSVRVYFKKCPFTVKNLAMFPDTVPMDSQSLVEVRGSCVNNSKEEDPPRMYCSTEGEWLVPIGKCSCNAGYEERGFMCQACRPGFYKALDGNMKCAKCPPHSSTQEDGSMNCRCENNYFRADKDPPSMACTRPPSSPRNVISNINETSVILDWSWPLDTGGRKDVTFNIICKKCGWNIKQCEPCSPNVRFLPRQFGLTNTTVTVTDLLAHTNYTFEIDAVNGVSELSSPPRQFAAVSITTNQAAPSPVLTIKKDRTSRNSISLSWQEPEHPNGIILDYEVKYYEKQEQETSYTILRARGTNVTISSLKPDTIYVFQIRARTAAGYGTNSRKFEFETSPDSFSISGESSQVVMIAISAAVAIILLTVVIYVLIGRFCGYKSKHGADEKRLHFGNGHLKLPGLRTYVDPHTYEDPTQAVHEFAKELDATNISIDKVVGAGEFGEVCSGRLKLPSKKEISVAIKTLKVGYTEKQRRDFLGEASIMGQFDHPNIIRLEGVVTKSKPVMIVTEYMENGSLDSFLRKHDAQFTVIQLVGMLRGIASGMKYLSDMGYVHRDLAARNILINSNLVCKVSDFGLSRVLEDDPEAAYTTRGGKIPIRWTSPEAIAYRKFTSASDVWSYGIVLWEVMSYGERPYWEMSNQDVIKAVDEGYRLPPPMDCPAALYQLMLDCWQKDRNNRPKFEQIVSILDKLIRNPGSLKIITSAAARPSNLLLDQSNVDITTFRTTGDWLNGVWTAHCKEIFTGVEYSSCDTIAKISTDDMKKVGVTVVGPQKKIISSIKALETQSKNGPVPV

[12] = biological target: T3, Ephrin type-B receptor 1 (Homo sapiens); settings: at 10 µM

Chain of Ephrin type-A receptor 5 (Homo sapiens) (P54756 whole entry): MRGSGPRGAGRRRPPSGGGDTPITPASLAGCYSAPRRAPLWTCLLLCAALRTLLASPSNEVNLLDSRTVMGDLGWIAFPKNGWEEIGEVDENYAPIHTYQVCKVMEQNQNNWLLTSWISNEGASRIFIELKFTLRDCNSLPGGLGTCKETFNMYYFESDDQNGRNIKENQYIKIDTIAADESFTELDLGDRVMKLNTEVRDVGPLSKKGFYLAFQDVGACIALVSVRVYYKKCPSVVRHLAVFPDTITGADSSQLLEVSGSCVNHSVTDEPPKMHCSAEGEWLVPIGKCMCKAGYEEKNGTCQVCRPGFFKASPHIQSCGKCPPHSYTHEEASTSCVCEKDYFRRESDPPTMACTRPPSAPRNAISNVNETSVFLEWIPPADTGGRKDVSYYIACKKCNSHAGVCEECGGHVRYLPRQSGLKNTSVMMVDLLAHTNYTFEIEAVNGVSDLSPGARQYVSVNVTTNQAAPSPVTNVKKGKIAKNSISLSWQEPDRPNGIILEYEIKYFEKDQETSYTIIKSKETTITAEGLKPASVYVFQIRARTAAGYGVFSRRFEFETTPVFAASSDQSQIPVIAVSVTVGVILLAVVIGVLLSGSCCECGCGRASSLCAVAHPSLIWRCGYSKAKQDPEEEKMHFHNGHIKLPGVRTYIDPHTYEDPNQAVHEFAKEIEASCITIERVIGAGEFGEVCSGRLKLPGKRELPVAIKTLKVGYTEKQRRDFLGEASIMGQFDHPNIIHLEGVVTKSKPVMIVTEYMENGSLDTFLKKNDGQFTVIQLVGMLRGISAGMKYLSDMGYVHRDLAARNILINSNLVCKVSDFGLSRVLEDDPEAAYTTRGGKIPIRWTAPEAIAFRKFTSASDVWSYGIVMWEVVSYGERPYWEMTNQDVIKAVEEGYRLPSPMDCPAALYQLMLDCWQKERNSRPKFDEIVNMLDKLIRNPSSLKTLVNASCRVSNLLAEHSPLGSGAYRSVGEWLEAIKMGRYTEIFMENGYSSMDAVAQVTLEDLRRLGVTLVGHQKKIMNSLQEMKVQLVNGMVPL
Chain of Receptor tyrosine-protein kinase erbB-4 (Homo sapiens) (Q15303 whole entry): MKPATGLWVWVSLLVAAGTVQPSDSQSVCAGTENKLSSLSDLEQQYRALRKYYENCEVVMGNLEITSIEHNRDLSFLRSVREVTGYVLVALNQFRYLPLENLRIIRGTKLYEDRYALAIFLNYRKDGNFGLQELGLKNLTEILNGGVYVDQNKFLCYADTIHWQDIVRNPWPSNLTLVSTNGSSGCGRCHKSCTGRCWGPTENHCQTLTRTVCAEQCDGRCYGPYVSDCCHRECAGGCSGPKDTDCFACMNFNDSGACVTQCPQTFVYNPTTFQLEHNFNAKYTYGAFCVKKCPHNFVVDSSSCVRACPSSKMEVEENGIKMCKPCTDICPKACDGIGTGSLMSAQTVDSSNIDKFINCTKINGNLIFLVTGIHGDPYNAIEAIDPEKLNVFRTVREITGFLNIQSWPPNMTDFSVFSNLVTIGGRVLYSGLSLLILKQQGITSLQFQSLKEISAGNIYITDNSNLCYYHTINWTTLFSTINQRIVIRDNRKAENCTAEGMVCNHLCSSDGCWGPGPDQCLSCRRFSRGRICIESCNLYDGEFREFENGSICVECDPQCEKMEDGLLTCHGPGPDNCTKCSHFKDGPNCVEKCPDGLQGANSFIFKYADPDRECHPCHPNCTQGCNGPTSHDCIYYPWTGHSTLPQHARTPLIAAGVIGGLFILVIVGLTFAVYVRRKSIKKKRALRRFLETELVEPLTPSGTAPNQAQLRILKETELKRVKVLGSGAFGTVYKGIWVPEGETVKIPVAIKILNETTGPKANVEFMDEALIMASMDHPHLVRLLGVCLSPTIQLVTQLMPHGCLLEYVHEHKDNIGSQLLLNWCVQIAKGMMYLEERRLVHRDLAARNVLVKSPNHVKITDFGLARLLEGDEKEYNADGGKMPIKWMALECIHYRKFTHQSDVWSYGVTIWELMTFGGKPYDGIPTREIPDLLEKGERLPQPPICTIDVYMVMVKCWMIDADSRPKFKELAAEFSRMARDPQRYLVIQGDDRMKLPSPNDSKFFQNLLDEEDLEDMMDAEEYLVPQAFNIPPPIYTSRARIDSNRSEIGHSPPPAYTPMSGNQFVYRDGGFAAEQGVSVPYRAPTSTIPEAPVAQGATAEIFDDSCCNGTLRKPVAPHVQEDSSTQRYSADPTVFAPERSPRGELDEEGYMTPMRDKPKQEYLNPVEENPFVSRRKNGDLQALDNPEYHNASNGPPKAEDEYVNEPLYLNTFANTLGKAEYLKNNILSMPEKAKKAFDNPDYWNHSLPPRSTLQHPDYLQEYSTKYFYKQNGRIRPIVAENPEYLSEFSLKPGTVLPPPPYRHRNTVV
Chain of Focal adhesion kinase 1 (Homo sapiens) (Q05397 2-1052 limits assumed): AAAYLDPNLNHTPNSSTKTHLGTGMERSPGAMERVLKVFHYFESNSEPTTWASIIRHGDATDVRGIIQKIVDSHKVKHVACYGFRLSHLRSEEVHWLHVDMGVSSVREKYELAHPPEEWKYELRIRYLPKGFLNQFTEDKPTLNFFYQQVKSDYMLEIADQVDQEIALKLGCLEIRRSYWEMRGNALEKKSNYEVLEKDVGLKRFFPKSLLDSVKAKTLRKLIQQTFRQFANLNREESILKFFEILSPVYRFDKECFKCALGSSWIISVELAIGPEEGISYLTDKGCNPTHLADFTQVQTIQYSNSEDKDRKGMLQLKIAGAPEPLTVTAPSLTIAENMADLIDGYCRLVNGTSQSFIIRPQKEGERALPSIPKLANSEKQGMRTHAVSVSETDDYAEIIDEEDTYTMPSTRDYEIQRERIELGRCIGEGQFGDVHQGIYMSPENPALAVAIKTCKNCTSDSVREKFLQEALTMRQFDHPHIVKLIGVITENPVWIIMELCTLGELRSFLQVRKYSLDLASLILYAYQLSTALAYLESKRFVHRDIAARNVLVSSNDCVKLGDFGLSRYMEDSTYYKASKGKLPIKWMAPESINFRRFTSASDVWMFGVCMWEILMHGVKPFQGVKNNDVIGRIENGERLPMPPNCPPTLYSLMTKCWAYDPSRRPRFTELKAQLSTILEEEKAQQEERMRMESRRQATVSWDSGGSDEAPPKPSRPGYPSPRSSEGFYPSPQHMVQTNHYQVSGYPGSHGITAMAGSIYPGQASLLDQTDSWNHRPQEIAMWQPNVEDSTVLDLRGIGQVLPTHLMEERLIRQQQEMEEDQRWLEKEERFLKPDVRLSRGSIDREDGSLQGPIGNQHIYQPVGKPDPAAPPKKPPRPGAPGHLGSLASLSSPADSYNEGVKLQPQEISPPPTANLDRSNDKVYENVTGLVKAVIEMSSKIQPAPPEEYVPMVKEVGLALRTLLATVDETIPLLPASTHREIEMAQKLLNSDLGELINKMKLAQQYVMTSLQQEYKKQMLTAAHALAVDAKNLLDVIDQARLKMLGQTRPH
Chain of Ephrin type-A receptor 7 (Homo sapiens) (Q15375 28-998 limits assumed): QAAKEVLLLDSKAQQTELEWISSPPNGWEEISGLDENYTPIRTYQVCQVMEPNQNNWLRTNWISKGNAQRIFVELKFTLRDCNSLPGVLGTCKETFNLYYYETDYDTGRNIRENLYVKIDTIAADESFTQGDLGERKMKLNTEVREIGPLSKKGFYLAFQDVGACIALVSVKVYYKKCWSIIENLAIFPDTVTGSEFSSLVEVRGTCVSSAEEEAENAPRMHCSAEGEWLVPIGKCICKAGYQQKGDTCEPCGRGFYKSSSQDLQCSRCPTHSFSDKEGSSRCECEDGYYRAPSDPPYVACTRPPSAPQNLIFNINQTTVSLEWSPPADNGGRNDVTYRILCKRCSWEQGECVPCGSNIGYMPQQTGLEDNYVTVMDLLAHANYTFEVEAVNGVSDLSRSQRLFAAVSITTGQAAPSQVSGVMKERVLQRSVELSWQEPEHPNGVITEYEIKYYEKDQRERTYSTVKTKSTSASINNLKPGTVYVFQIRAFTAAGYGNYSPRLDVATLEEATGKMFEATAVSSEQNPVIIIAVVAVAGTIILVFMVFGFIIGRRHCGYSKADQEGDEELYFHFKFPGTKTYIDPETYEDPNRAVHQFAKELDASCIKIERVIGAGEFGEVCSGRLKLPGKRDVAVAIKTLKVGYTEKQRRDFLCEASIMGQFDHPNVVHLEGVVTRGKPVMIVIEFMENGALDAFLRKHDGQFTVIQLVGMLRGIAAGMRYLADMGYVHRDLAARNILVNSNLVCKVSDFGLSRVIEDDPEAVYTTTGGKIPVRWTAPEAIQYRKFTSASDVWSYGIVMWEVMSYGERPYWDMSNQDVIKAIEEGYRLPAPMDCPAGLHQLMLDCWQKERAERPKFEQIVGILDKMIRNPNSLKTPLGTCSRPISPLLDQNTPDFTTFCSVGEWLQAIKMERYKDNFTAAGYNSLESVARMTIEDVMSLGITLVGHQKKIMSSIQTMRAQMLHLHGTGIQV

NCCNc1ncc(C(N)=O)c(Nc2cccc(C(F)(F)F)c2)n1 was tested. Which residual activity [1] did it give?
Its residual activity is 102%.

And the residual activity [2]?
The residual activity was 74%.

What about the residual activity [3] of the same compound?
Its residual activity is 72%.

What about the residual activity [4] of the same compound?
The residual activity was 113% (inactive).

And the residual activity [5]?
Its residual activity is 111%.

And the residual activity [6]?
Its residual activity is 102%.

And the residual activity [7]?
The residual activity was 101%.

What about the residual activity [8] of the same compound?
Its residual activity is 75%.

What about the residual activity [9] of the same compound?
Its residual activity is 64%.

Which residual activity [1] does the source give for Oc1cccc(-c2nc(N3CCOCC3)c3oc4ncccc4c3n2)c1 here?
Its residual activity is 98%.

What about the residual activity [2] of the same compound?
Its residual activity is 124%.

What about the residual activity [10] of the same compound?
Its residual activity is 95%.

What about the residual activity [4] of the same compound?
Its residual activity is 116% (inactive).

And the residual activity [5]?
The residual activity was 123%.

What about the residual activity [9] of the same compound?
The residual activity was 144%.

Which results are given for CC(C)N(CCC(=O)c1ccc2ccccc2c1)Cc1ccccc1?
residual activity [11]: 85%; residual activity [8]: 78%

Which results are given for N#Cc1c(NC(=O)c2cccc3ccccc23)sc2c1CCCC2?
residual activity [12]: 95%; residual activity [6]: 90%; residual activity [8]: 94%
